Shown are actives, neighbours in structure and some others; about 3.4% of the full set was active somewhere.
ANO1 block – TMEM16A chloride channel inhibitors, primary screen, cell-based, HTS; Anoctamin-1 (Mus musculus), Q8BHY3; HEK293 TMEM16A/YFP iodide influx fluorescence, ionomycin; normalized B-score (activity score, 25-100; higher = stronger inhibition) at 10 µM; hit rate 1.2% among 310,000; AID 588511, 2011;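 active means ratio plate-corrected score three or more library SD toward inhibition, starting fluorescence score within five deviations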;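 further: score derived from kinetic fluorescence span divided by baseline fluorescence per well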
MEKK2wt PB1 HTS – modulators of MEK5 binding to wildtype MEKK2, primary screen, biochemical, multiplex bead flow cytometry, Alexa488-MEK5. Alexa488-MEK5 binding to MEKK2 WT; actives lie on both sides. binding response (% of control), % at 10 µM. hit rate 1.1% among 290,000. AID 1531, 2009; in the data active means binding response below about 67% or above about 130%
MEKK3 PB1 HTS – modulators of MEKK3-MEK5 PB1 binding, primary screen, biochemical, wildtype MEKK3, multiplex bead flow cytometry, Alexa488-MEK5 | bead-based flow cytometry, Alexa488-MEK5 binding to MEKK3; actives lie on both sides; 0 = blocked by unlabeled MEK5, 100 = vehicle | binding response (% of control), % at 10 µM | hit rate 1.4% among 290,000 | AID 1529, 2009 | Mitogen-activated protein kinase kinase kinase 3 (Homo sapiens), Q99759;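 active means binding response more than 3 SD above or below the average of its plate-row segment, actives on both sides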;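 further: Alexa488 bead fluorescence after subtracting the streptavidin-only scavenger bead signal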
MEKK2mut PB1 HTS – MEK5 binding signal on mutant MEKK2 PB1, primary screen, biochemical, multiplex bead flow cytometry, Alexa488-MEK5; Alexa488-MEK5 binding to MEKK2 mutant; percent response, % at 10 µM; hit rate 0.35% among 290,000; AID 1530, 2009; in the data active means percent response above about 24%, passing the limit was not always enough
TMEM16A act – TMEM16A chloride channel activators or potentiators, primary screen, cell-based, HTS. HEK293 TMEM16A/YFP-H148Q/I152L, iodide quench fluorescence; stronger effect = lower value. B-score at 10 µM. hit rate 0.3% among 340,000;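 active means fluorescence-ratio B-score plate-corrected deviation score at least 3 library SD below zero, with starting fluorescence score within 5 deviations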;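 further: channel opened by trigger with iodide after compound preincubation; score built on the fluorescence ratio of max minus min over baseline; more negative score means more quench and so TMEM16A activation or potentiation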
NTR1 agonist – agonists of human NTR1, primary screen, imaging, U2OS cells, beta-arrestin-GFP, high content. Neurotensin receptor type 1 (Homo sapiens), P30989. NTR1-U2OS beta-arrestin-GFP spot imaging, agonist mode. activation, % at 20 µM. hit rate 0.17% among 330,000;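 active means activation at or above 40% of the spot to cytoplasm intensity ratio, with at least 20 cells analyzed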;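 further: 0% = DMSO without peptide and 100% = 100 nM NTR1 peptide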
TMEM16A reconf – TMEM16A chloride channel inhibitors, confirmation, cell-based, re-confirmation | hit rate 39% among 2,300 | shares compounds with ANO1 block | HEK293 TMEM16A/YFP-H148Q, iodide quench fluorescence; ionomycin added to raise cell calcium | inhibition, % at 10 µM;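 active means mean duplicate percent inhibition, scaled so buffer wells are 0 and the reference blocker 100, over three buffer SD above buffer mean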
TMEM16A Ca cntr – calcium mobilization in TMEM16A/YFP HEK293 cells, confirmation, counter-screen for TMEM16A inhibitor project; shares compounds with ANO1 block; Fluo4 calcium mobilization; calcium response (% of ionomycin), % at 10 µM; hit rate 2% among 2,300; AID 652231, 2013;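 active means duplicate-averaged calcium signal over 20% of the ionomycin maximum, relative to buffer baseline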;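 further: each well's signal is peak minus trough fluorescence divided by its pre-addition baseline; 0% = buffer wells and 100% = ionomycin wells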
Parental YFP cnt – iodide YFP quench changes in parental YFP-HEK293, counter-screen for TMEM16A inhibitor project, cell-based | shares compounds with ANO1 block | ionomycin | YFP ratio F(max-min)/F0 at 10 µM | 2,300 tested, under 10 active | AID 652233, 2013;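 active means yellow fluorescent protein signal ratio exceeding the buffer control mean by over 5 SD of those controls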;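 further: ratio is mean of duplicate wells from kinetic YFP trace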
ClC-1 rat inh – ClC-1 chloride channel inhibition, selectivity assay for TMEM16A inhibitor project, cell-based, voltage-dependent ClC-1; AID 652236, 2013; 2,300 tested, under 10 active; shares compounds with ANO1 block; CHO ClC-1-YFP, iodide influx fluorescence quench; iodide control reads 0, buffer control 100; ratio percent, % at 10 µM;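 active means duplicate-mean ratio percent above the mean of iodide-only control wells, which defines zero, plus 5 of their SD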;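 further: higher percent means stronger block of ClC-1 iodide influx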
An asterisk follows results filed as active.

Results for C/C(CC1CC2=C(CC1(C)C)C(C)(C)CCC2)=N\NC(N)=S (stereo unspecified) ?
ANO1 block: 25*; MEKK2wt PB1 HTS: 95; MEKK3 PB1 HTS: 106; MEKK2mut PB1 HTS: 0; TMEM16A act: inactive; NTR1 agonist: 16; TMEM16A reconf: inactive; TMEM16A Ca cntr: 26%*; Parental YFP cnt: -1; ClC-1 rat inh: -5

What do the screens show for `COc1cccc(OC)c1C(=O)Nc1cc(Cl)ccc1N1CCOCC1`?
ANO1 block: inactive; MEKK2wt PB1 HTS: 99; MEKK3 PB1 HTS: 100; MEKK2mut PB1 HTS: 1; TMEM16A act: inactive; NTR1 agonist: 0; TMEM16A reconf: inactive; TMEM16A Ca cntr: inactive; Parental YFP cnt: -1; ClC-1 rat inh: -9

Results for O=C(Cn1c(=O)n(CCCCC(=O)NC2CCCC2)c(=O)c2ccccc21)NCCC1=CCCCC1 ?
ANO1 block: 100*; MEKK2wt PB1 HTS: 97; MEKK3 PB1 HTS: 98; MEKK2mut PB1 HTS: 2; TMEM16A act: inactive; NTR1 agonist: 0; TMEM16A reconf: inactive; TMEM16A Ca cntr: inactive; Parental YFP cnt: -0.82; ClC-1 rat inh: -3

Results for COC1=C(Br)C(=O)c2ncccc2C1=O ?
TMEM16A act: inactive

What do the screens show for `Cc1ccc2[nH]c3c(N4CCc5ccccc5C4)ncnc3c2c1`?
ANO1 block: 25*; MEKK2wt PB1 HTS: 139; MEKK3 PB1 HTS: 95; MEKK2mut PB1 HTS: 15; TMEM16A act: inactive; NTR1 agonist: 25; TMEM16A reconf: 30%*; TMEM16A Ca cntr: inactive; Parental YFP cnt: -0.91; ClC-1 rat inh: -25

Results for Cc1ccc(Sc2ncccc2COC(=O)Nc2c(C)cccc2C)cc1 ?
ANO1 block: 100*; MEKK2wt PB1 HTS: 97; MEKK3 PB1 HTS: 103; MEKK2mut PB1 HTS: 0; TMEM16A act: inactive; NTR1 agonist: 3; TMEM16A reconf: inactive; TMEM16A Ca cntr: inactive; Parental YFP cnt: -0.96; ClC-1 rat inh: -14

Results for O=C(CSc1nc2ncc(Br)cc2[nH]1)Nc1ccccc1-c1ccccc1 ?
ANO1 block: 100*; MEKK2wt PB1 HTS: 90; MEKK3 PB1 HTS: 93; MEKK2mut PB1 HTS: -9; TMEM16A act: inactive; NTR1 agonist: 20; TMEM16A reconf: inactive; TMEM16A Ca cntr: inactive; Parental YFP cnt: -0.96; ClC-1 rat inh: -4

Results for CCN(CC)S(=O)(=O)c1ccc(NC(=O)c2ccc(N(C)S(C)(=O)=O)cc2)cc1 ?
ANO1 block: 100*; MEKK2wt PB1 HTS: 112; MEKK3 PB1 HTS: 114; MEKK2mut PB1 HTS: 15; TMEM16A act: inactive; NTR1 agonist: 2; TMEM16A reconf: 20%*; TMEM16A Ca cntr: inactive; Parental YFP cnt: -1; ClC-1 rat inh: -13

What do the screens show for `Cc1ccc(S(=O)(=O)NCCNS(=O)(=O)c2ccc(C)cc2)cc1`?
ANO1 block: inactive; MEKK2wt PB1 HTS: 108; MEKK3 PB1 HTS: 105; MEKK2mut PB1 HTS: 9; TMEM16A act: inactive; NTR1 agonist: 0

Results for CCOC(=O)c1nnn(-c2nonc2-n2cccc2)c1CN1CCCCC1 ?
ANO1 block: 100*; MEKK2wt PB1 HTS: 114; MEKK3 PB1 HTS: 112; MEKK2mut PB1 HTS: 6; TMEM16A act: -6.9*; NTR1 agonist: 10; TMEM16A reconf: inactive; TMEM16A Ca cntr: inactive; Parental YFP cnt: -1.1; ClC-1 rat inh: -14

What do the screens show for `CC1(C)Oc2ccc(C(=O)NC3CCCC3)cc2N(CC(=O)N2CCOCC2)C1=O`?
ANO1 block: inactive; MEKK2wt PB1 HTS: 95; MEKK3 PB1 HTS: 99; MEKK2mut PB1 HTS: -4; TMEM16A act: inactive; NTR1 agonist: 0

How did Cc1cc2ccccc2n1CCNC(=O)C(C)C do in these assays?
ANO1 block: inactive; MEKK2wt PB1 HTS: 93; MEKK3 PB1 HTS: 106; MEKK2mut PB1 HTS: 0; TMEM16A act: inactive; NTR1 agonist: 0

Results for CCOC(=O)c1ccc(NC(=O)CCc2nc(-c3ccccc3Cl)no2)cc1 ?
ANO1 block: 100*; MEKK2wt PB1 HTS: 103; MEKK3 PB1 HTS: 105; MEKK2mut PB1 HTS: 0; TMEM16A act: inactive; NTR1 agonist: 4; TMEM16A reconf: 38%*; TMEM16A Ca cntr: inactive; Parental YFP cnt: -1.1; ClC-1 rat inh: -28

Results for COc1ccc(CCNc2ncnc3sccc23)cc1OC ?
ANO1 block: 100*; MEKK2wt PB1 HTS: 95; MEKK3 PB1 HTS: 98; MEKK2mut PB1 HTS: -3; TMEM16A act: -7.8*; NTR1 agonist: 0; TMEM16A reconf: 24%*; TMEM16A Ca cntr: inactive; Parental YFP cnt: -0.78; ClC-1 rat inh: -29

How did COc1ccccc1CNC(=O)Cn1cccc1C(=O)c1ccccc1C do in these assays?
ANO1 block: inactive; MEKK2wt PB1 HTS: 101; MEKK3 PB1 HTS: 101; MEKK2mut PB1 HTS: 3; TMEM16A act: inactive; NTR1 agonist: 0

How did O=C(Nc1ccc(N2CCCCCC2)cc1)c1ccc[nH]1 do in these assays?
TMEM16A act: inactive; NTR1 agonist: -2

Bioassay records deposited in PubChem by several laboratories.
